Reference: PubChem BioAssay AID1851 (National Center for Advancing Translational Sciences (NCATS), 2009)
In all, about 16,000 compounds went through this assay and about 2,600 (16%) were called active. Inconclusive results (about 20%) are left out. The list is a sample of the results. Unmarked numbers belong to inactive results. Calls come from the whole dose curve; as a rule, active = well fitted curve in the direction sought with a large enough effect; inconclusive = small, poorly fitted or top-dose-only effect, or effect the other way; inactive = no such curve, though single readings can be large or run the other way.

target: Cytochrome P450 2D6 (Homo sapiens) (UniProt P10635); assay: Cytochrome panel assay with activity outcomes; details: recombinant CYP, pro-luciferin dealkylation, luminescence, p450-cyp2d6; series mostly up to 57.1 µM; activity, negative = inhibition: at the top concentration
Sequence (P10635 whole entry, looked up): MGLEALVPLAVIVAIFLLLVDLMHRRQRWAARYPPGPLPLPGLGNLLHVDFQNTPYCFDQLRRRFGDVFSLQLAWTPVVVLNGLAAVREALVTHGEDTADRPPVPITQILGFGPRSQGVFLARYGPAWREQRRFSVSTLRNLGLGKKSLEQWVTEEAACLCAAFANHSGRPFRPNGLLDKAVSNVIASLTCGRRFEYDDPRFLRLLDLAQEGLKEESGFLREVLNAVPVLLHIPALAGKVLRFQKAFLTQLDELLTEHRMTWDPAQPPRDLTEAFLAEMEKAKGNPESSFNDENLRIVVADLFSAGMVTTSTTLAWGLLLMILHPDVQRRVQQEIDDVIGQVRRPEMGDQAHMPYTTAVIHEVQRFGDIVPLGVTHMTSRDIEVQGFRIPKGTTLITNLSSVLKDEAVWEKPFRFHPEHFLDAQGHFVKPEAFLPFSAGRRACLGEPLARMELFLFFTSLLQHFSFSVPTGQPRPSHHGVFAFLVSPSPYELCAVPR
Method: The P450 gene superfamily is involved in the metabolism and clearance of xenobiotics. This assay used various human CYP P450 isozymes to measure the dealkylation of various pro-luciferin substrates to luciferin. The luciferin is then measured by luminescence after the addition of a luciferase detection reagent. Pro-luciferin substrate concentration in the assay was equal to its KM for its CYP P450 isozyme. Inhibitors and some substrates limit the production of luciferin, and decrease measured luminescence.
NCGC Assay Protocol Summary:
1, Reagent, 2 uL, Isozyme and Pro-Luciferin
2, Library compounds, 23 nl, 40 uM to 0.24 nM dilution series
3, Controls, 23 nl, Isozyme specific inhibitor
4, Reagent, 2 uL, NADPH regeneration solution
5, Incubation time, 60 min, Isozyme specific temperature
6, Reagent, 4ul, Detection reagent
7, Incubation time, 20 min, Isozyme specific temperature
8, Detection, 1 sec, ViewLux luminescent read
The luciferase-based P450-GloTM Screening Systems were obtained from Promega (Madison, WI) for CYP 1A2 (V9770), CYP 2C9 (V9790), CYP2 C19 (V9880), CYP 2D6 (V9890), and CYP 3A4 Luciferin-PPXE (V9910) and were adapted for 1,536-well microplates and an automated protocol. The control compounds furafylline for 1A2 (F124), sulfaphenazole for CYP 2C9 (S0758), ketoconazole for CYP 2C19 (K1003), quinidine for 2D6 (Q3625), and ketoconazole for 3A4 (K1003) were purchased from Sigma Aldrich (St. Louis, MO). Recombinant P450 enzymes were obtained from baculovirus constructs expressed in insect cells (BD/Gentest).
Medium-binding white solid Kalypsys plates used. Mixtures kept on ice. 1A2: 10 nM 1A2, 100 uM Luc-ME, 100 mM KPO4; 2C9: 10 nM 2C9, 100 uM Luc-H, 25 mM KPO4; 2C19: 5 nM 2C19, 10 uM Luc-H EGE, 50 mM KPO4; 2D6: 5 nM 2D6, 30 uM Luc-ME EGE, 100 mM KPO4; 3A4: 10 nM, 25 uM Luc-PPXE. All amounts are reflected in their final concentration, working concentration is 2x.
NADPH regeneration solution: 1.3 mM NADP+, 3.3 mM glucose-6-phosphate, 3.3 mM MgCl2, 0.4 U/mL glucose-6-phosphate dehydrogenase for all isozymes, 200 mM KPO4 for 3A4. Mixture prepared at RT but kept on ice during automated run.
RT incubation in auxilliary plate hotel for 1A2, 2D6, and 3A4; 37C for 2C9 and 2C19.
Keywords: P450, CYP1A2, CYP2C19, CYP2C9, CYP2D6, CYP3A4, Luciferase, MLSMR, MLSCN, NIH Roadmap, qHTS, NCGC
% is set by controls: 0 for no effect and ±100 for the full control effect.

| Compound | activity, negative = inhibition | AC50 |
| --- | --- | --- |
| CN(C)CCC=C1c2ccccc2C=Cc2ccccc21 |  | 6.31 µM (active) |
| CCNc1ncc2nc(-c3cc(F)cc(F)c3)c(=O)n(CCOC)c2n1 |  | 0.316 µM (active) |
| COc1ccccc1NC(=O)c1nn(-c2cccc(C(F)(F)F)c2)ccc1=O | -12.9% |  |
| COC(=O)c1cc2n(n1)CCN(Cc1ccccc1F)C2=O | -3.58% |  |
| COCCn1c(=O)c(-c2ccc(Cl)cc2)nc2cnc(Oc3ccccc3)nc21 | -2% |  |
| N#Cc1cccc(-c2nccc(NCc3cccs3)n2)c1 |  | 20 µM (active) |
| CCN(CC(=O)Nc1ccc([N+](=O)[O-])cc1OC)c1ccccc1 |  | 14.1 µM (active) |
| C/C(=N\NC(=O)c1cccc(Br)c1)c1ccc(Br)cc1 | 31.9% |  |
| CCOc1ccc(C(=O)Nc2cccc(-c3nc4cccnc4o3)c2)cc1Cl | -14.5% |  |
| COc1cc(=O)n2c(n1)SCCC2 | 0.218% |  |
| O=C(c1cccc(F)c1)N1CCC2(CCN(Cc3ccccc3)CC2)CC1 |  | 7.94 µM (active) |
| COc1cccc(Cn2c(=O)c(-c3ccccc3)nc3cnc(N4CCN(C)CC4)nc32)c1 | 8.89% |  |
| COc1ccc(OC[C@@H](CO)OC)cc1 | -7.62% [at 11.4 µM] |  |
| COC(=O)Cn1cnc(=O)c(C#N)c1/C=C/N(C)C | 3.9% |  |
| Cc1cc(C(=O)O)c(=O)[nH]c1C | 15.7% |  |
| COc1ccc(NS(=O)(=O)c2ccc(NC(=O)c3cnn4c(C(F)F)cc(-c5ccc(C)cc5)nc34)cc2)cc1 | 4.09% |  |
| Cc1nc(NC(=O)c2ccccc2)sc1-c1csc(Nc2ccc(Cl)cc2)n1 | -21.7% |  |
| CCCCOc1ccc(C(=O)N/C(=C\c2cccc([N+](=O)[O-])c2)C(=O)OCCC)cc1 | 0.716% |  |
| Cc1ccccc1Oc1ncnc2sccc12 | 17.8% |  |
| Cc1c(NC(=O)C2CCN(S(=O)(=O)c3ccc(Cl)cc3)CC2)c(=O)n(-c2ccccc2)n1C | 10.2% |  |
| COc1ccc(NC(=O)/C(=C\c2cc(OC)c(OC)cc2[N+](=O)[O-])NC(=O)c2ccccc2)cc1 | 2.06% |  |
| COc1ccc(-n2c(=O)c(-c3cccs3)nc3cnc(N4CCOCC4)nc32)cc1 | -9.92% |  |
| COC(=O)C1(Cc2ccccc2)C=C2C(=C(C(C)C)C(=O)C2C)CN1 (stereo unspecified) |  | 12.6 µM (active) |
| CCCCNC(=O)CSc1nc2ccccc2c(=O)n1CCNC(C)=O | -0.301% |  |
| CN1CCCC2(CCN(C(=O)c3cccn3C)CC2)C1 | 1.2% |  |
| c1ccc(Cn2c(CN3CCCC3)nc3ccccc32)cc1 |  | 8.91 µM (active) |

| Compound | activity, negative = inhibition | AC50 |
| --- | --- | --- |
| CC(Sc1nnc(Cc2cccs2)n1C1CCCCC1)C(N)=O (stereo unspecified) | 2.37% |  |
| COc1ccccc1NC(=O)CN1CCN(C2c3ccccc3-c3ccccc32)CC1 |  | 0.0251 µM (active) |
| Cc1ccc(C(=O)NNC(=O)C2CCCN(c3ncccn3)C2)cc1 (stereo unspecified) | -12.1% |  |
| O=C(Nc1nnc(COc2ccc(Cl)cc2)s1)c1ccc([N+](=O)[O-])cc1 | 11.5% |  |
| CSC1=C(C#N)C(c2ccccc2Cl)C2=C(N1)c1ccccc1C2=O (stereo unspecified) | -20.8% |  |
| CCN1CCCC1CNC(=O)C1c2cc(OC)c(OC)cc2C(=O)N(C)C1c1cccnc1 (stereo unspecified) | 1.99% |  |
| CCCCCCCCCCCCCCC[C@@H](O)[C@@H](N)CO |  | 7.94 µM (active) |
| CCn1c(SCc2ccc(C(=O)Nc3nccs3)cc2)nnc1-c1ccc(NC(C)=O)cc1 | -29.1% |  |
| CC(C)C(C(=O)NCC1CCCO1)N(Cc1ccco1)C(=O)CNS(=O)(=O)c1ccc(F)cc1 (stereo unspecified) | -2.69% |  |
| COc1ccc(C(=O)NC(=S)NC(C)(C)C)cc1Br | 3.67% |  |
| CCCNC(=S)Nc1ccc(Br)cc1 | -5.15% |  |
| O=C(COc1cccc2ccccc12)NNC(=O)c1cccs1 | -20.2% |  |
| CC(C)(C)c1cc2c(O)c(c1)Cc1cc(C(C)(C)C)cc(c1O)Cc1cc(C(C)(C)C)cc(c1O)Cc1cc(C(C)(C)C)cc(c1O)Cc1cc(C(C)(C)C)cc(c1O)Cc1cc(C(C)(C)C)cc(c1O)Cc1cc(C(C)(C)C)cc(c1O)Cc1cc(C(C)(C)C)cc(c1O)C2 | 12.2% [at 11.4 µM] |  |
| CC(NC(=O)Cn1cnc([N+](=O)[O-])n1)c1ccccc1 (stereo unspecified) | 11% |  |
| CC1=C(C(=O)Nc2ccccc2F)C(c2ccsc2)C2=C(CC(c3ccccc3)CC2=O)N1 (stereo unspecified) | -23.9% |  |
| C=CCSc1nnc(NC(=O)COc2ccc3ccccc3c2)s1 | -15.8% |  |
| COc1ccc(Nc2nc(N3CCCCC3)c3ccccc3n2)cc1 |  | 1.58 µM (active) |
| COc1ccc(NC(=O)N2CC3(CCN(S(=O)(=O)c4ccccc4)CC3)C2)cc1 | -4.48% |  |
| COc1ccc(-n2c(=O)c(-c3ccc(Cl)cc3)nc3cnc(N4CCNCC4)nc32)cc1 | -4.61% |  |
| O=[N+]([O-])c1ccc(Cl)c(-c2ccc(/C=N/c3c(-c4ccco4)nc4ccccn34)o2)c1 | 1.14% |  |
| O=C(O)c1cc([N+](=O)[O-])ccc1NCCCc1ccccc1 | -2.49% |  |
| COc1ccc(-n2c(=S)[nH]c3cc(C(=O)NCCCN4CCCC4=O)ccc3c2=O)cc1 | -6.32% |  |
| CC[C@H]1C2=C3C(CC[C@H]4C(OCc5ccc(F)cc5C(F)(F)F)OC[C@](C)([C@@H]34)N(C(=O)OC(C)(C)C)C2)C(COC)C1COC (stereo partly specified) | 2.49% |  |
| CC(C)NC(=O)N1CC[C@@]2(CCCN(C(=O)c3cccn3C)C2)C1 | 6.81% |  |
| O=C(c1ccco1)N1CCN(C(=O)C2(S(=O)(=O)c3ccc(Cl)cc3)CC2)CC1 | -9.48% |  |
